# Assay results taken from the supplement of paper PMC8728848.
# The sample as a whole holds a higher share of the strongest signals than the screen did.
# Columns and labels:
# Test in all cases: glycan array binding signal (z-score within array); higher = stronger binding
# Settings in all cases: glycan notation: IUPAC condensed, linker removed
# [1] = target: Gal(b1-4)GlcNAc(b1-3)Gal(b1-4)GlcNAc(b1-3)Gal(b1-4)GlcNAc(b1-3)Gal(b1-4)GlcNAc(b1-3)Gal(b1-4)GlcNAc(b1-3)Gal(b1-4)GlcNAc(b1-2)Man(a1-3)[Gal(b1-4)GlcNAc(b1-3)Gal(b1-4)GlcNAc(b1-3)Gal(b1-4)GlcNAc(b1-3)Gal(b1-4)GlcNAc(b1-3)Gal(b1-4)GlcNAc(b1-3)Gal(b1-4)GlcNAc(b1-2)Man(a1-6)]Man(b1-4)GlcNAc(b1-4)GlcNAc
# How it was run: (§1)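 The binding signal is a Z-score computed within each array. Data were drawn from 3228 arrays in the Consortium for Functional Glycomics database, restricted to those with a known protein sequence. Scores were averaged over arrays of the same protein sequence at different concentrations or buffers, and over linkers, and negative values can be taken as non-binding.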
# [2] = target: Gal(b1-4)GlcNAc(b1-3)[GlcNAc(b1-6)]Gal(b1-4)GlcNAc
# How it was run: as §1
# [3] = target: Gal(b1-4)GlcNAc(b1-6)Gal(b1-4)GlcNAc
# How it was run: as §1
# [4] = target: Gal(b1-4)GlcNAc(b1-6)[Gal(b1-4)GlcNAc(b1-3)]GalNAc
# How it was run: as §1
# Gal3S(b1-3)GlcNAc = target: Gal3S(b1-3)GlcNAc
# How it was run: as §1
# Gal3S(b1-4)Glc = target: Gal3S(b1-4)Glc
# How it was run: as §1
# Gal3S(b1-4)GlcNAc6S = target: Gal3S(b1-4)GlcNAc6S
# How it was run: as §1
# Gal6S(b1-4)Glc6S = target: Gal6S(b1-4)Glc6S
# How it was run: as §1
# [5] = target: GalNAc(a1-3)GalNAc(a1-3)Gal(a1-4)Gal(b1-4)GlcNAc
# How it was run: as §1
# [6] = target: GalNAc(b1-3)Gal(a1-4)Gal(b1-4)GlcNAc(b1-3)Gal(b1-4)Glc
# How it was run: as §1
# [7] = target: GlcNAc(b1-2)[GlcNAc(b1-4)]Man(a1-3)[GlcNAc(b1-2)Man(a1-6)]Man(b1-4)GlcNAc(b1-4)GlcNAc
# How it was run: as §1
# GlcNAc(b1-3)Gal = target: GlcNAc(b1-3)Gal
# How it was run: as §1
# [8] = target: GlcNAc(b1-3)Gal(b1-4)GlcNAc(b1-3)Gal(b1-4)GlcNAc(b1-3)Gal(b1-4)GlcNAc(b1-3)Gal(b1-4)GlcNAc(b1-2)[GlcNAc(b1-3)Gal(b1-4)GlcNAc(b1-3)Gal(b1-4)GlcNAc(b1-3)Gal(b1-4)GlcNAc(b1-3)Gal(b1-4)GlcNAc(b1-6)]Man(a1-6)[GlcNAc(b1-3)Gal(b1-4)GlcNAc(b1-3)Gal(b1-4)GlcNAc(b1-3)Gal(b1-4)GlcNAc(b1-3)Gal(b1-4)GlcNAc(b1-2)Man(a1-3)]Man(b1-4)GlcNAc(b1-4)[Fuc(a1-6)]GlcNAc
# How it was run: as §1
# Kdn(a2-3)Gal(b1-4)Glc = target: Kdn(a2-3)Gal(b1-4)Glc
# How it was run: as §1
# [9] = target: Man(a1-2)Man(a1-3)[Man(a1-2)Man(a1-6)]Man(a1-6)[Man(a1-2)Man(a1-2)Man(a1-3)]Man
# How it was run: as §1
# [10] = target: Man(a1-2)Man(a1-6)[Man(a1-3)]Man(a1-6)[Man(a1-2)Man(a1-2)Man(a1-3)]Man(b1-4)GlcNAc(b1-4)GlcNAc
# How it was run: as §1
# [11] = target: Man(a1-3)[Man(a1-6)]Man(a1-6)[Man(a1-2)Man(a1-3)]Man(b1-4)GlcNAc(b1-4)GlcNAc
# How it was run: as §1
# [12] = target: Neu5Ac(a2-3)Gal(b1-3)GlcNAc(b1-3)Gal(b1-4)GlcNAc
# How it was run: as §1
# [13] = target: Neu5Ac(a2-3)Gal(b1-4)GlcNAc(b1-3)Gal(b1-4)GlcNAc(b1-3)Gal(b1-4)GlcNAc
# How it was run: as §1
# [14] = target: Neu5Ac(a2-3)Gal(b1-4)GlcNAc(b1-3)GalNAc
# How it was run: as §1
# [15] = target: Neu5Ac(a2-3)[GalNAc(b1-4)]Gal(b1-4)Glc
# How it was run: as §1
# [16] = target: Neu5Ac(a2-6)Gal(b1-4)GlcNAc(b1-2)Man(a1-3)[GlcNAc(b1-2)Man(b1-4)GlcNAc(b1-2)Man(a1-6)]Man(b1-4)GlcNAc(b1-4)GlcNAc
# How it was run: as §1
# [17] = target: Neu5Ac(a2-6)Gal(b1-4)GlcNAc(b1-2)Man(a1-3)[Neu5Ac(a2-3)Gal(b1-4)GlcNAc(b1-2)Man(a1-6)]Man(b1-4)GlcNAc(b1-4)GlcNAc
# How it was run: as §1
# [18] = target: Neu5Ac(a2-6)Gal(b1-4)GlcNAc(b1-2)Man(a1-6)[GlcNAc(b1-2)Man(a1-3)]Man(b1-4)GlcNAc(b1-4)GlcNAc
# How it was run: as §1
# [19] = target: Neu5Ac(a2-6)Gal(b1-4)GlcNAc(b1-3)Gal(b1-4)GlcNAc(b1-2)Man(a1-3)[Neu5Ac(a2-6)Gal(b1-4)GlcNAc(b1-3)Gal(b1-4)GlcNAc(b1-2)Man(a1-6)]GalNAc
# How it was run: as §1
# [20] = target: Neu5Ac(a2-6)GalNAc(b1-4)GlcNAc6S
# How it was run: as §1
# [21] = target: Neu5Ac(a2-6)GlcNAc(b1-4)GlcNAc(b1-4)GlcNAc
# How it was run: as §1
# [22] = target: Neu5Gc(a2-8)Neu5Gc(a2-3)Gal(b1-4)GlcNAc(b1-3)Gal(b1-4)GlcNAc
# How it was run: as §1
binder,measurement,setting,value
"Gal 9 (Homo sapiens), O00182 (protein) MAFSGSQAPYLSPAVPFSGTIQGGLQDGLQITVNGTVLSSSGTRFAVNFQTGFSGNDIAFHFNPRFEDGGYVVCNTRQNGSWGPEERKTHMPFQKGMPFDLCFLVQSSDFKVMVNGILFVQYFHRVPFHRVDTISVNGSVQLSYISFQNPRTVPVQPAFSTVPFSQPVCFPPRPRGRRQKPPGVWPANPAPITQTVIHTVQSAPGQMFSTPAIPPMMYPHPAYPMPFITTILGGLYPSKSILLSGTVLPSAQRFHINLCSGNHIAFHLNPRFDENAVVRNTQIDNSWGSEERSLPRKMPFVRGQSFSVWILCEAHCLKVAVDGQHLFEYYHRLRNLPTINRLEVGGDIQLTHVQT",glycan array binding signal (z-score),[1],9.39
same,glycan array binding signal (z-score),[2],0.555
same,glycan array binding signal (z-score),[3],-0.17
same,glycan array binding signal (z-score),[4],-0.275
same,glycan array binding signal (z-score),Gal3S(b1-3)GlcNAc,0.996
same,glycan array binding signal (z-score),Gal3S(b1-4)Glc,-0.132
same,glycan array binding signal (z-score),Gal3S(b1-4)GlcNAc6S,4.06
same,glycan array binding signal (z-score),Gal6S(b1-4)Glc6S,-0.299
same,glycan array binding signal (z-score),[5],0.672
same,glycan array binding signal (z-score),[6],-0.036
same,glycan array binding signal (z-score),[7],-0.323
same,glycan array binding signal (z-score),GlcNAc(b1-3)Gal,-0.323
same,glycan array binding signal (z-score),[8],2.32
same,glycan array binding signal (z-score),Kdn(a2-3)Gal(b1-4)Glc,-0.315
same,glycan array binding signal (z-score),[9],-0.311
same,glycan array binding signal (z-score),[10],-0.321
same,glycan array binding signal (z-score),[11],-0.263
same,glycan array binding signal (z-score),[12],0.431
same,glycan array binding signal (z-score),[13],0.554
same,glycan array binding signal (z-score),[14],-0.265
same,glycan array binding signal (z-score),[15],-0.302
same,glycan array binding signal (z-score),[16],0.913
same,glycan array binding signal (z-score),[17],-0.259
same,glycan array binding signal (z-score),[18],-0.323
same,glycan array binding signal (z-score),[19],5.41
same,glycan array binding signal (z-score),[20],-0.291
same,glycan array binding signal (z-score),[21],-0.318
same,glycan array binding signal (z-score),[22],-0.282
